Screening results (PubChem)
Mtb FBA inh – Mtb FBA enzyme inhibitors, primary screen, biochemical, fluorescence, strain H37Rv; Fructose-bisphosphate aldolase (Mycobacterium tuberculosis (strain ATCC 25618 / H37Rv)), …; purified M. tuberculosis FBA, fluorescence read-out; inhibition, % at 1 µM; 2.3% of 360,000 active; AID 588726, 2011; in the data active means inhibition above about 27%;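 further: 0% = vehicle and 100% = reference inhibitor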
RecA intein inh – Mtb RecA intein splicing inhibitors, primary screen, biochemical, fluorescence, HTS. Protein RecA (Mycobacterium tuberculosis (strain ATCC 25618 / H37Rv)), P9WHJ3. cell-free RecA intein splicing. inhibition, % (test concentration not listed). 0.75% of 290,000 active. AID 2221, 2009; in the data active means inhibition above about 30%;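 further: 0% = vehicle wells and 100% = reference inhibitor control wells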
Mtb UGM inh – M. tuberculosis UGM enzyme inhibitors, primary screen, biochemical, fluorescence polarization, single point. purified UGM, fluorescence polarization probe displacement. inhibition, % at 10 µM. 0.06% of 320,000 active. UDP-galactopyranose mutase (Mycobacterium tuberculosis (strain ATCC 25618 / H37Rv)), …; in the data active means inhibition above about 10%, passing the limit was not always enough
Mtb bLac sens – beta-lactam sensitization of Mtb H37Rv, H37Rv; M. tuberculosis H37Rv growth with meropenem, percent inhibition; inhibition, % at 25 µM; 0.27% of 330,000 active;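 further: growth measured after seven days incubation then overnight dye step; 0% = bacteria only wells and 100% = bacteria with antibiotic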
Rv3671c inh – Rv3671c serine protease inhibitors, primary screen, biochemical, fluorescence polarization, M. tuberculosis H37Rv; P9WHR9; inhibition, % at 5.96 µM; 0.048% of 320,000 active; in the data active means inhibition above about 38%;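 further: extracellular domain of Rv3671c used as enzyme; 0% = enzyme with DMSO and 100% = no enzyme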
Target sequence (P9WHR9 whole entry, looked up, the tested form may be a part): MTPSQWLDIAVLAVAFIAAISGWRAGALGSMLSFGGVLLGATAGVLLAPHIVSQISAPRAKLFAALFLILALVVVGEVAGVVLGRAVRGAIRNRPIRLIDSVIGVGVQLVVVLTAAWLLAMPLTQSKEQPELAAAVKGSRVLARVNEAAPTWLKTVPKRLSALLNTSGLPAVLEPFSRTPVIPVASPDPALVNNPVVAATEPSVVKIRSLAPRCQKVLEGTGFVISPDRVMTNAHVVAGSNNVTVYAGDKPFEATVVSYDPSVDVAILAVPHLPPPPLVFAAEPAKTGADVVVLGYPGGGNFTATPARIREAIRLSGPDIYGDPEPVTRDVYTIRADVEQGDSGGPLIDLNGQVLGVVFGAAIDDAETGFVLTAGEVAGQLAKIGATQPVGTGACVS
GDH-TPI counter-1 – GDH-TPI coupling enzyme inhibitors, primary screen, artefact control for M. tuberculosis FBA inhibitor project, biochemical, absorbance, full deck; GDH-TPI coupled enzyme counterscreen, NADH absorbance; inhibition, % at 4.8 µM; 1.2% of 360,000 active; in the data active means inhibition above about 30%;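 further: 0% = DMSO wells and 100% = wells lacking the enzyme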
Mtb FBA inh conf – M. tuberculosis aldolase blockers, biochemical, fluorescence, strain H37Rv, confirmation | shares compounds with Mtb FBA inh | purified M. tuberculosis FBA, fluorescence read-out | inhibition, % at 1 µM | 78% of 5,600 active | AID 651616, 2012; in the data active means inhibition above about 27%;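 further: 0% = vehicle wells and 100% = reference inhibitor wells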
GDH-TPI counter-2 – GDH-TPI coupling enzyme inhibitors, artefact control for M. tuberculosis FBA inhibitor project, biochemical, fluorescence, high throughput; shares compounds with Mtb FBA inh; GDH-TPI coupled enzyme counterscreen; inhibition, % at 1 µM; 81% of 5,600 active; AID 652141, 2013; in the data active means inhibition above about 10%
GDH-TPI DR – GDH-TPI coupling enzyme inhibitors, dose response, artefact control for M. tuberculosis FBA inhibitor project, biochemical, fluorescence, IC50; shares compounds with Mtb FBA inh; GDH-TPI coupled enzyme assay, artifact counterscreen; IC50, µM; 79% of 170 active; AID 652145, 2013
An asterisk follows results filed as active; i = inactive; u = inconclusive; x = not tested or not shown; + = active, no number. This is a sample that favours compounds with a hit; in the whole collection about 4% have one here. Unless noted, how the calls were made is not given here.

SMILES | Mtb FBA inh | RecA intein inh | Mtb UGM inh | Mtb bLac sens | Rv3671c inh | GDH-TPI counter-1 | Mtb FBA inh conf | GDH-TPI counter-2 | others
COc1ccc2nc3c(C)n(C)ccc-3c2c1 | 57* | x | x | x | x | 4 | 73* | 49*
Cc1c(C)c2ccc(OCC(=O)N3CCC(C(=O)O)(c4ccccc4)CC3)c(C)c2oc1=O | 99* | 1 | 2 | 2 | -12 | 9 | 103* | 91*
CC(C)CCN(CCC(C)C)C(=O)Cc1c(O)c2ccccc2[nH]c1=O | 20 | -3 | 1 | 19 | 0 | 14 | x | x
Cc1ccc(N(Cc2cc(=O)[nH]c3ccccc23)C(=O)CCl)c(C)c1 | -1 | -2 | -2 | 64 | 3 | 8 | x | x
Cc1sc2ncnc(SCC(=O)N3CCCC(C(F)(F)F)C3)c2c1C (configuration not stated) | 2 | 2 | 0 | u | -2 | 0 | x | x
CCc1c(C)c2ccc(OCC(=O)OC)cc2oc1=O | 70* | -1 | -2 | 97 | -5 | 17 | 61* | 48*
COc1ccc(-c2cn3cc(C)ccc3n2)cc1F | 37* | x | -1 | 16 | -3 | 8 | 77* | 65*
CCN1CCN(c2oc(COc3ccc(Cl)cc3)nc2C#N)CC1 | 3 | 17 | -1 | -11 | -3 | -3 | x | x
CCCCCc1c(O)c2ccccc2[nH]c1=O | 29* | 8 | 0 | 8 | -10 | 15 | 62* | 51*
Cc1nn(C)cc1S(=O)(=O)Nc1ncccn1 | -1 | -6 | 3 | -3 | -1 | 8 | x | x
O=C(c1ccc(Oc2ccc(C(F)(F)F)cn2)cc1)N1CCN(c2ccccc2)CC1 | 0 | 4 | 1 | 60 | 4 | 15 | x | x
CCc1noc(C)c1C(=O)Oc1ccc(N(C)S(=O)(=O)c2ccccc2)cc1 | -2 | 11 | -1 | -7 | 10 | 11 | x | x
O=S(=O)(c1ccc(F)cc1)N1CN2CCN(C2)C1 | 30* | -6 | -1 | 1 | -12 | 14 | 5 | -1
COc1ccc(NC(=O)C2CCCCN2S(=O)(=O)c2ccccc2)cc1S(=O)(=O)N1CCOCC1 (configuration not stated) | 0 | x | x | x | x | 5 | x | x
COc1ccc2[nH]c(C(=O)NCc3ccccc3)cc2c1 | 56* | 0 | 3 | -5 | -9 | 11 | 64* | 46*
Cc1cc(C)c(C)c(S(=O)(=O)N2CCC(C(=O)NNC(=O)c3ccccc3O)CC2)c1C | 39* | 10 | x | -2 | 13 | 4 | 133* | 113*
Cc1ccc2cc(C#N)c(NCCNC(=O)C3CCC3)nc2c1C | 52* | -7 | 3 | -16 | 4 | -1 | 2 | -2
COc1cccc(/C=N/NC(=O)Cn2ccnc2C)c1 | 3 | 1 | -1 | 0 | -3 | 1 | x | x
Cc1ccc2[nH]c(=O)c3cc(C(=O)NCCC(C)C)sc3c2c1 | 15 | -4 | -2 | 5 | x | -3 | x | x
O=C1CCCCC1CCc1ccncc1 (configuration not stated) | 1 | x | x | x | x | 2 | x | x
Cc1ccc2nc3c(cc(C(=O)NC4CCCCC4)c(=N)n3C3CCCCC3)c(=O)n2c1 | 71* | i | 0 | -4 | 0 | -4 | 121* | 85*
COc1cccc(-c2cnc3cccnn23)c1 | 53* | x | x | x | x | -3 | 97* | 69*
COc1cc(CC(=O)NC(c2ccccc2)c2ccccc2)cc(OC)c1OC | 1 | -2 | 0 | 8 | -1 | 7 | x | x
CC(C(=O)OCC(=O)Nc1cccc(S(=O)(=O)N(C)C)c1)N1C(=O)c2ccccc2C1=O (configuration not stated) | 3 | 2 | x | 5 | 7 | -2 | x | x
CCc1cc2c(COC(=O)c3c(C)noc3C)cc(=O)oc2cc1O | 33* | -12 | 1 | 0 | -9 | 32* | 85* | 62*
SMILES | Mtb FBA inh | RecA intein inh | Mtb UGM inh | Mtb bLac sens | Rv3671c inh | GDH-TPI counter-1 | Mtb FBA inh conf | GDH-TPI counter-2 | others
CCOC(=O)Cc1csc(/N=C/c2c(O)n(-c3ccccc3C(F)(F)F)c(=O)c3ccccc23)n1 | 105* | -11 | 0 | -8 | -2 | 18 | 86* | 58*
Cc1cc(OCC(=O)N2CCC(C(=O)O)CC2)c2c(C)c(C)c(=O)oc2c1 | 87* | -2 | -2 | -2 | 1 | 9 | -5 | -6
c1cn2c(-c3ccoc3)cncc2n1 | 26 | x | x | x | x | 3 | x | x
N=c1c(C(=O)NC2CCCC2)cc2c(=O)n3ccccc3nc2n1C1CCCCC1 | 64* | -384 | 2 | -13 | -4 | 8 | 49* | 41*
CNc1cncc(-c2c(OC)cccc2OC)n1 | 77* | x | x | x | x | 8 | + | +
CC(=NNC(=O)CSc1nc2ccccc2o1)c1ccco1 | 0 | x | 4 | 7 | 5 | -10 | x | x
Cc1ccc(S(=O)(=O)/N=C2\C=C(NS(=O)(=O)c3ccccc3)C(=O)c3ccccc32)c(C)c1 | -1 | x | x | x | x | 6 | x | x
COc1ccc(NC(=O)N(C)C[C@H]2Oc3ccc(NC(=O)NC4CCCCC4)cc3C(=O)N([C@H](C)CO)C[C@@H]2C)cc1 | -2 | x | -3 | 10 | 5 | -7 | x | x
COC(=O)c1cc(NC(=O)CC2Oc3ccccc3NC2=O)cc(C(=O)OC)c1 (configuration not stated) | 40* | -2 | -3 | 5 | -8 | 3 | 79* | 69*
CC(=O)N=c1c(C#N)cc2c(=O)n3ccccc3nc2n1Cc1ccccc1 | 28* | -57 | -2 | 1 | -1 | -7 | 122* | 108*
CN(C)/C=N/c1nc2nccc(-c3cccc(Cl)c3)n2n1 | 34* | x | -3 | 2 | 7 | 1 | 10 | -5 | GDH-TPI DR=2.2*
COc1cc2c(C#N)c(N3CCCCC3)nc(N)c2c(N)n1 | 4 | -6 | 5 | 43 | 2 | 19 | x | x
